This note sets out measurements from PubChem BioAssay AID1452 (National Center for Advancing Translational Sciences (NCATS), 2008).

The campaign covered roughly 150,000 compounds. About 190 (0.13%) were called active. Roughly 2% stayed inconclusive and do not appear here. Calls come from the whole dose curve; as a rule, active = well fitted inhibition curve with a large enough effect; inconclusive = small, poorly fitted or top-dose-only effect; inactive = flat fitted curve, though single readings scatter. The list comes from a sample in which actives are over-represented; it also holds similar structures and randomly drawn compounds. A call without a number means that no potency is given here.
Potency is the fitted concentration of half-maximal effect.

Sequence of Polyunsaturated fatty acid lipoxygenase ALOX12 (Homo sapiens) (P18054 whole entry, looked up): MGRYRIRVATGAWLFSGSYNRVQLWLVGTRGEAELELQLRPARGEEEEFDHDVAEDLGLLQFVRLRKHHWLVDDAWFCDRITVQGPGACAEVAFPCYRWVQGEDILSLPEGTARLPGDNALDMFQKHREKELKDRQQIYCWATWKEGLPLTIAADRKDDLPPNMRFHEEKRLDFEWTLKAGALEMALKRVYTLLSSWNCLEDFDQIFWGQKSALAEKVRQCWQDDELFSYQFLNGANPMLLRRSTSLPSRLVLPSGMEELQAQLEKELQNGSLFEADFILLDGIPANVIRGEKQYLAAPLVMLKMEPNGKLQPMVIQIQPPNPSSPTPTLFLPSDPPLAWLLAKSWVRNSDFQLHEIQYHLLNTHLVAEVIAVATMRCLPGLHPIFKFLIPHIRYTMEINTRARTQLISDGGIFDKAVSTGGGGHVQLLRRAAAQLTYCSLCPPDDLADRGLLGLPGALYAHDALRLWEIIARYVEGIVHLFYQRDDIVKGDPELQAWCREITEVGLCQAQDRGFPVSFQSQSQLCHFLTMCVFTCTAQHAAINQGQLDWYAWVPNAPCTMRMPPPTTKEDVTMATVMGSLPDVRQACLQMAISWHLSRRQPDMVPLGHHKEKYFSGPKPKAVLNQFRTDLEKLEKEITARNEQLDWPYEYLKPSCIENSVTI

The target in this assay is Polyunsaturated fatty acid lipoxygenase ALOX12 (Homo sapiens) (UniProt P18054). In words: qHTS Assay for Inhibitors of 12-hLO (12-human lipoxygenase). Note: nearly all actives have a fitted effect of over 55% in size. Conditions: purified 12-hLO, xylenol orange hydroperoxide absorbance; series mostly up to 57.1 µM. An excerpt:
Assay Provider: Holman, T.R., University of California, Santa Cruz Screening Center PI: Austin, C.P. Screening Center: NIH Chemical Genomics Center [NCGC] Human lipoxygenase 12hLO is a member of the closely related lipoxygenase family of enzymes which catalyze the site-specific oxidation of arachidonic acid to various hormone precursor molecules and as such is a candidate for drug development in a variety of disease areas, such as cancer and inflammation. Inhibition of 12hLO activity was screened by utilizing arachidonic acid as a substrate. The extent of hydroperoxide product formation was measured by a secondary chromogenic reaction in which xylenol orange (XO, Sigma-Aldrich, cat. number 39,818-7) reacts with the ferric ions produced from the reaction between the hydroperoxide and ferrous ions. The Fe(III)-XO complex is characterized with red-shifted absorbance at 560 nm. A purified preparation of human 12hLO was supplied by Professor Ted Holman, University of California, Santa Cruz.
Assay Protocol: Buffer: 25 mM Hepes pH 7.0, 0.01% Triton X-100. Reagents/Controls: Buffer in columns 3 and 4 as negative control (no enzyme). Substrate solution: 40 uM arachidonic acid (Sigma-Aldrich, St. Louis, MO) final concentration dispensed throughout the plate. Enzyme: 150 nM 12hLO final concentration in columns 1, 2, 5-48. Column 1 is neutral (100% activity). Column 2 contained pin-transferred titration of NDGA (nordihidroguaiaretic acid, Sigma-Aldrich, N 5023, top concentration 20 mM in DMSO, then 1:3 dilution in duplicate). (Dilution factor: 23 nL into 4 uL.) Chromogenic detection reagent (divalent iron/xylenol orange, Fe-XO): 200 uM xylenol orange plus 300 uM ferrous ammonium sulfate prepared freshly in 50 mM sulfuric acid. Assay Steps: Three uL of enzyme were dispensed to 1536-well Greiner black clear bottom plates. Compounds and controls (23 nL) were transferred via Kalypsys PinTool. The plates were incubated for 15 min at room temperature, and then 1 uL of substrate solution was added to start the reaction. After room temperature incubation for 30 minutes, 4 uL of Fe-XO solution was added to each well and the plates were incubated for 30 min. The absorbance at 405 and 573 nm were measured using ViewLux (Perkin-Elmer) High-throughput CCD imager and absorbance protocol settings. The 573-to-405 absorbance ratio was used to compute reaction progress.
(In general: Quantitative high-throughput screening tests each substance at several concentrations.)
Take `COc1cc(NC(=S)NCCSc2ccc(C)cc2)cc(OC)c1`: the Potency is 20 µM (active).
As for `CC1CCCCN1S(=O)(=O)c1ccc(S(=O)(=O)N(CC(=O)Nc2ccccc2)Cc2cccs2)cc1` (stereo unspecified), the activity change, negative = inhibition entry was “inactive”.
As to `CC(C)Oc1ccc(CCc2n[nH]c(=S)n2Cc2ccccc2)cc1`, the Potency was 31.6 µM (active).
Take `c1ccc(C2=Nc3cccc4cccc(c34)N2)cc1`: the activity change, negative = inhibition entry is “inactive”.
On the same count and under the same terms, the result for `COc1cccc(C(=O)Nc2cc3c(cc2Br)OCCCO3)c1` reads “inactive”; that for `COc1ccc(-c2nc3c(c4c2C[C@H](c2ccccc2)OC4)CN(S(=O)(=O)c2c(C)noc2C)CC3)c(C)c1`, 1.37% [at 11.4 µM] (inactive).
Take `CCOc1ccc2nc(C(=O)N3CCCC(C)C3)sc2c1` (stereo unspecified): the activity change, negative = inhibition entry was “inactive”.
With `COC(=O)Cc1ccc(NC(=S)NCc2ccc(Cl)cc2)cc1`, the activity change, negative = inhibition entry is “inactive”.
For `Cc1ccc(-c2cc(C(=O)NCc3cn(C)nc3C)c3cc(Br)ccc3n2)cc1`, the activity change, negative = inhibition result was “inactive”.
On to `COc1cc(OC)c2c(-c3cccc(-c4cccc(N)c4)c3)cc(=O)oc2c1`, for which the activity change, negative = inhibition was -1.39% [at 0.00818 µM] (inactive).
For the compound `COc1cc(NC(=O)COC(=O)CSc2ccc3ccccc3c2)c(C)cc1[N+](=O)[O-]`, the activity change, negative = inhibition entry is “inactive”.
On to `COC(=O)c1c(NC(=O)COC(=O)[C@@H](NS(=O)(=O)c2ccccc2)C(C)C)sc2c1CCC2`, for which the activity change, negative = inhibition result was “inactive”.
Same read-out and setting: in the case of `Cc1cc2oc(=O)cc(-c3ccccc3)c2c(C)c1/C=C/c1ccc(F)cc1` it was -3.71% [at 0.00818 µM] (inactive); in that of `COc1ccc(-c2nc3c(c4c2C[C@H](c2ccccc2)OC4)CN(C(=O)C2CC2)CC3)c(C)c1`, -3.7% [at 11.4 µM] (inactive).
For `CCOC(=O)c1c(NC(=O)Cn2nc(C(F)(F)F)cc2C)sc2c1CCC2`, the activity change, negative = inhibition result is “inactive”.
As for `Cc1ccc(S(=O)(=O)N(Cc2ccc(Cl)cc2)c2ccccc2C(=O)NCc2cccnc2)cc1`, the activity change, negative = inhibition entry was “inactive”.
For `S=C(NCc1ccc(Cl)cc1)NC12CC3CC(CC(C3)C1)C2`, the Potency was 22.4 µM (active).
As to `COc1ccc(-c2nnc(SCc3cccnc3)o2)cc1`, the activity change, negative = inhibition result was “inactive”.
Same read-out and setting: the result for `COc1ccc(-c2nc(-c3ccccc3)oc2Nc2ccc3ccccc3c2)cc1` reads “inactive”; that for `Cc1c(/C=N/N2C(=O)C3C4C=CC(C4)C3C2=O)c2ccccc2n1C` (stereo unspecified), “inactive”; that for `CC(=O)c1c(O)cc2n(c1=O)-c1ccc(Cl)cc1C2(C)C`, “inactive”.
As for `CC1=C(/C=C/C(C)=C/C=C/C(C)=C/C=C/C=C(C)/C=C/C=C(C)/C=C/C(=O)[C@]2(C)C[C@@H](O)CC2(C)C)C(C)(C)C[C@H](O)C1`, the activity change, negative = inhibition was -3.45% [at 0.00818 µM] (inactive).
In the case of `CCCCCCCC/C=C\CCCCCCCC(=O)NCC(=O)O`, the activity change, negative = inhibition result is “inactive”.
On the same count and under the same terms, in the case of `Cc1ccnc(N2CCC(C(=O)NC3CCCCCC3)CC2)n1` it was “inactive”; in that of `CCCCC/C=C\C/C=C\C/C=C\CCCCCCC(N)=O`, “inactive”.
Consider `CNC(=O)NC(=O)C(OC(=O)c1cccc(S(=O)(=O)N2CCCCC2)c1)c1ccccc1` (stereo unspecified), for which the activity change, negative = inhibition result was “inactive”.
